About 2,000 (36%) of roughly 5,500 compounds were called active. Not shown: some 18% with an inconclusive outcome. Rule as the data show it: active = normalized growth mostly below about 0.91 (no sharp cut-off); inconclusive = no clear call, values can overlap the other calls; inactive = mostly above about 0.92. The list shows a part of the results.
Test: chemical genetic growth profiling, strain panel (AID 1159580);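 also: tested at 20 µM; growth read once vehicle control cultures reached saturation at 30 °C; 1 = growth at the plate median or of vehicle wells; lower values mean less growth of the strain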
Details: growth OD

Measured: normalized growth

C=C[C@H]1CN2CC[C@H]1C[C@H]2[C@H](O)c1ccnc2ccccc12
inactive: S. cerevisiae deletion strains, locus YJR075W, strain HOC1, hits give low values 1.02 | S. cerevisiae deletion strains, locus YKL009W, strain mrt4, hits give low values 1.01 | S. cerevisiae deletion strains, locus YKL068W, hits give low values 0.982 | S. cerevisiae deletion strains, locus YKL085W, strain MDH1 (second series), hits give low values 0.991 | S. cerevisiae deletion strains, locus YKL085W, strain MDH1, hits give low values 0.991 | S. cerevisiae deletion strains, locus YKL160W, strain elf1, hits give low values 0.989 | S. cerevisiae deletion strains, locus YKL190W, strain CNB1, hits give low values 0.986 | S. cerevisiae deletion strains, locus YKR001C, strain vps1, hits give low values 0.967 | S. cerevisiae deletion strains, locus YKR026C, strain gcn3, hits give low values 1 | S. cerevisiae deletion strains, locus YKR091W, strain srl3, hits give low values 1 | S. cerevisiae deletion strains, locus YLL001W, strain dnm1, hits give low values 0.972 | S. cerevisiae deletion strains, locus YLL026W, hits give low values 0.994 | S. cerevisiae deletion strains, locus YLL041C, strain sdh2, hits give low values 1 | S. cerevisiae deletion strains, locus YLR027C, strain aat2, hits give low values 1 | S. cerevisiae deletion strains, locus YLR039C, strain RIC1, hits give low values 0.99 | S. cerevisiae deletion strains, locus YLR058C, strain SHM2, hits give low values 1 | S. cerevisiae deletion strains, locus YLR102C, strain apc9, hits give low values 0.976 | S. cerevisiae deletion strains, locus YLR113W, strain HOG1, hits give low values 0.941 | S. cerevisiae deletion strains, locus YLR221C, strain rsa3, hits give low values 0.989 | S. cerevisiae deletion strains, locus YLR258W, strain gsy2, hits give low values 1.01 | S. cerevisiae deletion strains, locus YLR262C, strain YPT6 (second series), hits give low values 0.975 | S. cerevisiae deletion strains, locus YLR262C, strain YPT6, hits give low values 0.966 | S. cerevisiae deletion strains, locus YLR268W, strain sec22, hits give low values 0.981 | S. cerevisiae deletion strains, locus YLR320W, strain mms22, hits give low values 0.999 | S. cerevisiae deletion strains, locus YLR330W, strain CHS5, hits give low values 1 | S. cerevisiae deletion strains, locus YLR342W, strain FKS1 (second series), hits give low values 0.995 | S. cerevisiae deletion strains, locus YLR342W, strain FKS1, hits give low values 0.985 | S. cerevisiae deletion strains, locus YLR357W, strain rsc2, hits give low values 0.986 | S. cerevisiae deletion strains, locus YLR370C, strain arc18, hits give low values 0.995 | S. cerevisiae deletion strains, locus YLR371W, strain rom2, hits give low values 0.967 | S. cerevisiae deletion strains, locus YLR384C, strain iki3, hits give low values 0.988 | S. cerevisiae deletion strains, locus YLR418C, strain cdc73, hits give low values 1.03 | S. cerevisiae deletion strains, locus YML016C, strain PPZ1, hits give low values 1.01 | S. cerevisiae deletion strains, locus YML032C, strain rad52, hits give low values 0.97 | S. cerevisiae deletion strains, locus YML120C, strain ndi1, hits give low values 0.992 | S. cerevisiae deletion strains, locus YML124C, strain tub3, hits give low values 0.975 | S. cerevisiae deletion strains, locus YMR058W, strain fet3, hits give low values 0.983 | S. cerevisiae deletion strains, locus YMR078C, strain ctf18, hits give low values 0.965 | S. cerevisiae deletion strains, locus YMR125W, strain sto1, hits give low values 1 | S. cerevisiae deletion strains, locus YMR129W, hits give low values 1 | S. cerevisiae deletion strains, locus YMR205C, strain PFK2, hits give low values 1 | S. cerevisiae deletion strains, locus YMR223W, strain ubp8, hits give low values 0.978 | S. cerevisiae deletion strains, locus YMR231W, strain pep5, hits give low values 0.995 | S. cerevisiae deletion strains, locus YMR263W, strain SAP30, hits give low values 0.987 | S. cerevisiae deletion strains, locus YMR307W, strain GAS1, hits give low values 0.986 | S. cerevisiae deletion strains, locus YNL067W, strain RPL9B, hits give low values 1.01 | S. cerevisiae deletion strains, locus YNL071W, strain lat1, hits give low values 1 | S. cerevisiae deletion strains, locus YNL128W, strain TEP1, hits give low values 1.03 | S. cerevisiae deletion strains, locus YNL153C, strain GIM3, hits give low values 1.01 | S. cerevisiae deletion strains, locus YNL183C, strain NPR1, hits give low values 0.927 | S. cerevisiae deletion strains, locus YNL209W, strain ssb2, hits give low values 1.01 | S. cerevisiae deletion strains, locus YNL233W, strain BNI4, hits give low values 0.999 | S. cerevisiae deletion strains, locus YNL248C, strain rpa49, hits give low values 1.02 | S. cerevisiae deletion strains, locus YNL250W, strain rad50, hits give low values 0.989 | S. cerevisiae deletion strains, locus YNL271C, strain bni1, hits give low values 0.993 | S. cerevisiae deletion strains, locus YNL298W, strain CLA4, hits give low values 0.98 | S. cerevisiae deletion strains, locus YNL307C, strain MCK1, hits give low values 0.981 | S. cerevisiae deletion strains, locus YNL322C, strain KRE1 (second series), hits give low values 0.99 | S. cerevisiae deletion strains, locus YNL322C, strain KRE1, hits give low values 1 | S. cerevisiae deletion strains, locus YNR049C, strain mso1, hits give low values 1 | S. cerevisiae deletion strains, locus YNR052C, strain pop2, hits give low values 0.959 | S. cerevisiae deletion strains, locus YOL006C, strain TOP1, hits give low values 1.07 | S. cerevisiae deletion strains, locus YOL012C, strain htz1 0.823 | S. cerevisiae deletion strains, locus YOL147C, strain pex11, hits give low values 0.971 | S. cerevisiae deletion strains, locus YOR001W, strain rrp6, hits give low values 0.978 | S. cerevisiae deletion strains, locus YOR061W, strain CKA2, hits give low values 1.01 | S. cerevisiae deletion strains, locus YOR069W, strain VPS5, hits give low values 1.01 | S. cerevisiae deletion strains, locus YOR070C, strain gyp1, hits give low values 1 | S. cerevisiae deletion strains, locus YOR080W, strain dia2, hits give low values 0.99 | S. cerevisiae deletion strains, locus YOR083W, strain WHI5, hits give low values 0.948 | S. cerevisiae deletion strains, locus YOR106W, strain vam3, hits give low values 0.994 | S. cerevisiae deletion strains, locus YOR136W, strain idh2, hits give low values 0.973 | S. cerevisiae deletion strains, locus YOR144C, strain elg1, hits give low values 0.972 | S. cerevisiae deletion strains, locus YOR184W, strain ser1, hits give low values 0.977 | S. cerevisiae deletion strains, locus YOR231W, strain MKK1, hits give low values 0.972 | S. cerevisiae deletion strains, locus YOR265W, strain rbl2, hits give low values 0.994 | S. cerevisiae deletion strains, locus YOR270C, strain vph1, hits give low values 1.02 | S. cerevisiae deletion strains, locus YOR290C, strain snf2, hits give low values 0.996 | S. cerevisiae deletion strains, locus YOR316C, strain cot1, hits give low values 0.984 | S. cerevisiae deletion strains, locus YPL051W, strain arl3, hits give low values 1 | S. cerevisiae deletion strains, locus YPL055C, strain LGE1, hits give low values 1.01 | S. cerevisiae deletion strains, locus YPL078C, strain atp4, hits give low values 0.99 | S. cerevisiae deletion strains, locus YPL106C, strain sse1, hits give low values 0.994 | S. cerevisiae deletion strains, locus YPL240C, strain hsp82, hits give low values 1.01 | S. cerevisiae deletion strains, locus YPL241C, strain CIN2, hits give low values 0.992 | S. cerevisiae deletion strains, locus YPL256C, strain CLN2, hits give low values 0.97 | S. cerevisiae deletion strains, locus YPR119W, strain clb2, hits give low values 0.98 | S. cerevisiae deletion strains, locus YPR141C, strain kar3, hits give low values 0.983 | S. cerevisiae deletion strains, locus YPR163C, strain tif3, hits give low values 0.977 | S. cerevisiae deletion strains, locus YPR167C, strain met16, hits give low values 0.989 | S. cerevisiae deletion strains, strain wtn01, hits give low values 0.976 | S. cerevisiae strains, strain wild type, hits give low values 1

Reference: PubChem BioAssay AID1159580 (chemical genetic matrix, 2015)
